In PubChem BioAssay (Tox21):
Inconclusive results are not listed. Entries that show only a call come without a potency. The source made the active and inactive calls. Calls follow the shape of the dose curve; as a rule, active = well fitted inhibition curve with a large enough effect in the repeat runs; inconclusive = weak or mixed curves; inactive = no such curve, though single readings can be large or run the other way.

What follows are compounds tested against Cytochrome P450 2D6 (Homo sapiens) (UniProt P10635) (assay: Cytochrome P450 Family 2 Subfamily D Member 6 (CYP2D6) small molecule antagonists: luciferase reporter qHTS assay (AID 1671196; also: nearly all actives have a fitted effect of over 50% in size)). Conditions: P450-Glo CYP2D6 enzyme assay, luciferin luminescence, 1 h; series mostly up to 115 µM.
Chain of Cytochrome P450 2D6 (Homo sapiens) (P10635 whole entry, looked up): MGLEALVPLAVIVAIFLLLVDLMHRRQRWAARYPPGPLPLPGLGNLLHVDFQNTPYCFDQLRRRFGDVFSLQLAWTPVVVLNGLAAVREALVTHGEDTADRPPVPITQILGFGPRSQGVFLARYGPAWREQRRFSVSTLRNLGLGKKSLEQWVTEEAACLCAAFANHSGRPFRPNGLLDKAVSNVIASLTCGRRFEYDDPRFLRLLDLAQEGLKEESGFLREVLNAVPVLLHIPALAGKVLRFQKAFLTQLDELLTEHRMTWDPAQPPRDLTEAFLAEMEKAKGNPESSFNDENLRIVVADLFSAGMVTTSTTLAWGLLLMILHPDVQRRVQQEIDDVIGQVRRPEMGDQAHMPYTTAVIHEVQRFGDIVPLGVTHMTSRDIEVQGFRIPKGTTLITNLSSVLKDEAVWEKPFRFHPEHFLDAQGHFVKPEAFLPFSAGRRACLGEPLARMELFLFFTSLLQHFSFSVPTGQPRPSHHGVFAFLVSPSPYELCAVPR
Description: U.S. Tox21 Program National Center for Advancing Translational Sciences [NCATS] U.S. Environmental Protection Agency [EPA] National Institutes of Environmental Health Sciences [NIEHS] National Toxicology Program [NTP] U.S. Food and Drug Administration [FDA] Tox21 Assay Overview: Cytochrome P450 (CYP) enzymes are membrane-bound hemeproteins that play a key role in metabolism of drugs and xenobiotics. Evaluation of the effect of chemicals on CYP isozymes is useful to minimize the adverse drug reactions and toxicities in drug development process. Tox21 chemicals were tested for their effect on CYP enzyme activities by using P450-Glo (TM) screening systems (Promega Corporation, Madison, WI). These systems provide a luminescent method containing proluciferin substrates and are converted to luciferin products by CYP isozymes. The luciferin products formed are detected with a luciferin detection reagent, and the amount of light produced is proportional to CYP activity. P450-Glo (TM) CYP2D6 screening system (Catalog. No. V9890) was used to detect the compounds that interfere in CYP2D6 activity.
Tox21 Assay Protocol Summary: Two ul of enzyme-substrate mix was dispensed into medium binding white/solid 1536-well plates (Greiner Bio-One North America Inc., Monroe, NC) using a BioRaptr Flying Reagent Dispenser (FRD, Beckman Coulter, Brea, CA). […] The assay plates were incubated at room temperature for 10 min. Then 2 ul of NADPH regeneration solution was added to each well of the assay plates using an FRD and incubated at room temperature for 1 h. The reaction was stopped by adding 4 ul of detection reagent using an FRD and after 20 min incubation at room temperature the luminescence signal was measured using a ViewLux plate reader (Perkin Elmer, Shelton, CT). Data were expressed as relative luminescence units.
Potency is read from the fitted curve at half-maximal effect.

Question: `N[C@@H](CSCCCO)C(=O)O` was tested. Which activity change, negative = inhibition did it give?
Answer: Its activity change, negative = inhibition is -4.36% [at 23.6 µM] (inactive).

Question: Which Potency does the source give for `CCCCOC(=O)C(C)O` (stereo not given) here?
Answer: Its Potency is “inactive”.

Question: For `O=C(O)c1cc2ccccc2nc1C(=O)O`, which Potency is on record?
Answer: Its Potency is “inactive”.

Question: Which Potency does the source give for `C/C=C(\C)C(=O)OCCc1ccccc1` here?
Answer: Its Potency is “inactive”.

Question: `CN(C)CCCO[C@@H]1[C@H]2OC(C)(C)O[C@H]2O[C@@H]1C(O)CO` (stereo not given in full) was tested. Which Potency did it give?
Answer: The Potency was “inactive”.

Question: With `NCc1ccc(S(N)(=O)=O)cc1` as the compound, how does the Potency read?
Answer: The Potency was “inactive”.

Question: Which Potency does the source give for `C=Cc1ccc(C(C)(C)C)cc1` here?
Answer: The Potency was “inactive”.

Question: How did the Potency turn out when `ONc1ccccc1` was run?
Answer: The Potency was “inactive”.

Question: `CC(=O)CC(=O)OC(C)(C)C` was tested. Which Potency did it give?
Answer: Its Potency is “inactive”.

Question: With `CCO` as the compound, how does the Potency read?
Answer: The Potency was “inactive”.

Question: How did the Potency turn out when `CC(C)C[C@@H]1[C@H](c2ccccc2)OC(=O)N1CCCN1CCCCCC1` was run?
Answer: Its Potency is 0.436 µM (active).

Question: With `CCCCC1CCC(O)CC1` (stereo not given) as the compound, how does the Potency read?
Answer: Its Potency is “inactive”.

Question: `CCCCCc1cccc(=O)o1` was tested. Which Potency did it give?
Answer: Its Potency is “inactive”.

Question: `CC/C=C\CCOC(=O)c1ccccc1O` was tested. Which Potency did it give?
Answer: Its Potency is “inactive”.

Question: `CO[C@@]1(NC(=O)Cc2cccs2)C(=O)N2C(C(=O)O)=C(COC(N)=O)CS[C@@H]21` was tested. Which Potency did it give?
Answer: Its Potency is “inactive”.

Question: `CCN1CCCC1CN` (stereo not given) was tested. Which Potency did it give?
Answer: Its Potency is “inactive”.

Question: With `OCC1CCC(CO)CC1` (stereo not given) as the compound, how does the Potency read?
Answer: The Potency was “inactive”.

Question: How did the Potency turn out when `CCC(C)OC(C)CC` (stereo not given) was run?
Answer: The Potency was “inactive”.

Question: Which Potency does the source give for `Cc1cc(C)c(C(=O)O)c(C)c1` here?
Answer: Its Potency is “inactive”.

Question: For `COc1cc(/C=C/C(N)=O)cc(OC)c1OC`, which Potency is on record?
Answer: Its Potency is “inactive”.

Question: `CC(C)NC(=O)c1ccc(C=O)cc1` was tested. Which Potency did it give?
Answer: The Potency was “inactive”.

Question: For `C[Si]1(C)O[Si](C)(C)O[Si](C)(C)O[Si](C)(C)O[Si](C)(C)O1`, which Potency is on record?
Answer: The Potency was “inactive”.

Question: For `CC1c2ccccc2CN1NC(=O)c1ccc(Cl)c(S(N)(=O)=O)c1` (stereo not given), which Potency is on record?
Answer: The Potency was “inactive”.

Question: With `C=CC(=O)CCCCC` as the compound, how does the Potency read?
Answer: Its Potency is “inactive”.

Question: With `CC(=O)c1cc(C)oc1C` as the compound, how does the Potency read?
Answer: Its Potency is “inactive”.

Question: `CCCCCCCCCCCCCCC(=O)NC(CO)CCCCCCCCCCCCCC` (stereo not given) was tested. Which Potency did it give?
Answer: The Potency was “inactive”.

Question: `CCCCCCCCCCCCCCCCCCOCCO` was tested. Which activity change, negative = inhibition did it give?
Answer: The activity change, negative = inhibition was -7.3% [at 23.6 µM] (inactive).

Question: With `O=C=NCC1CCCC(CN=C=O)C1` (stereo not given) as the compound, how does the Potency read?
Answer: Its Potency is 31.7 µM (active).

Question: How did the Potency turn out when `CO[Si](CCCn1c(=O)n(CCC[Si](OC)(OC)OC)c(=O)n(CCC[Si](OC)(OC)OC)c1=O)(OC)OC` was run?
Answer: Its Potency is “inactive”.

Question: `CC(C)COC(=O)c1ccccc1` was tested. Which Potency did it give?
Answer: The Potency was “inactive”.

Question: `CC(C)Cn1cnc2c1c(=O)n(C)c(=O)n2C` was tested. Which Potency did it give?
Answer: Its Potency is “inactive”.

Question: Which Potency does the source give for `CCCCCCCCCCCCCCCCCC#N` here?
Answer: The Potency was “inactive”.

Question: For `CN1C[C@@H]2C[C@H]1CN2c1cc2c(cc1F)c(=O)c(C(=O)O)cn2C1CC1`, which activity change, negative = inhibition is on record?
Answer: Its activity change, negative = inhibition is 4.43% [at 23.6 µM] (inactive).

Question: For `CC(O)CC(C)O` (stereo not given), which Potency is on record?
Answer: Its Potency is “inactive”.

Question: How did the Potency turn out when `COc1cc2c(cc1OC)CN(C(=O)[C@H](C)N[C@@H](CCc1ccccc1)C(=O)O)[C@H](C(=O)O)C2` was run?
Answer: The Potency was “inactive”.

Question: How did the Potency turn out when `OC[C@@H](O)C(O)[C@@H](O)CO` (stereo not given in full) was run?
Answer: Its Potency is “inactive”.

Question: With `CC(Oc1cc(Cl)ccc1Cl)C(=O)O` (stereo not given) as the compound, how does the Potency read?
Answer: The Potency was “inactive”.

Question: `CC1(C)[C@H]2CC[C@](C)(C2)[C@H]1O` was tested. Which Potency did it give?
Answer: The Potency was “inactive”.

Question: With `CC(C)=CCC/C(C)=C/COC=O` as the compound, how does the Potency read?
Answer: Its Potency is “inactive”.

Question: How did the Potency turn out when `OC1(c2ccc(Cl)cc2)CCNCC1` was run?
Answer: Its Potency is 5.49 µM (active).
